The source of these data is PubChem BioAssay.

Assay [1] is described as follows: reducers of endogenous Her2 protein level, primary screen, SKBR3 breast tumor cells, AlphaScreen, ATP viability (AID 461;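 active = Her2 level under about 52% in both replicate screens, with viability over 70% of control, limit read from the data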;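 for Her2 level: lower value means less Her2 protein in the cells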;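 for viability: percent of carrier control wells set as 100% viability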). As to conditions: 18-24 h, measured here: SKBR3 viability, ATP luminescence, at 10 µM. On the technique in general: Bead proximity is the source of the signal in Alpha formats.
Assay [2] has as its target Receptor tyrosine-protein kinase erbB-2 (Homo sapiens) (UniProt P04626). Described as above. Conditions: 18-24 h, at 10 µM, stronger effect = lower value.
A short description of assay [3]: SK-BR-3 cell growth inhibitors, pilot screen, 24 h, human (AID 572;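 active = viability at or below 10% of carrier control in both of two separate runs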;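 note: compound exposure lasted between 18 and 24 h rather than exactly 24 h; 100% = carrier-treated control wells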). As to conditions: SK-BR-3 viability, CellTiter-Glo luminescence, at 10 µM, stronger effect = lower value. For orientation: Cellular ATP, detected with luciferase, serves as a proxy for viable cell number.
The nature of assay [4]: HUVEC growth inhibition – cell-based, human, primary screen (AID 575;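 active = viability at or below 30% in both replicate assays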;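 note: 100% = median of untreated cell wells with 0.1% DMSO on each plate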). As to conditions: HUVEC proliferation, CellTiter-Glo luminescence, 72 h; at 10 µM; stronger effect = lower value.
Assay [5] is described as follows: growth inhibitors of H69AR lung tumor, primary screen, human, duplicate replicates (AID 580;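 active = viability at or under a set limit in both replicates, limit being median viability minus 3 SD, cut at about 48% in these data, passing the limit was not always enough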;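 note: 100% = mean luminescence of untreated wells and 0% = no signal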). Conditions: H69AR lung tumor cells viability, ATP luminescence, 72 h; at 10 µM; stronger effect = lower value.
A short description of assay [6]: reversal of MRP1-mediated doxorubicin resistance, pilot screen, H69AR cells, doxorubicin co-treatment (AID 601). As to conditions: CellTiter-Glo, 72 h, at 10 µM; for differential viability (reversal): stronger effect = higher value.
The nature of assay [7]: 384-well plate pilot, post-Golgi transport modulator project, inhibition of yeast transport mutant growth (AID 636; in the data active = inhibition above about 31%). Conditions: absorbance 615 nm, about 18 h, stronger effect = higher value.
Assay [8] in a line: growth suppression of yeast trafficking mutant, preliminary HTS, modulators of trafficking downstream of Golgi apparatus project, 1536-format plate, OD 615 nm (AID 637; in the data active = inhibition above about 30%). Conditions: yeast transport mutant growth, absorbance 615 nm, 18 h; stronger effect = higher value.
Assay [9] is described as follows: OD615 S. cerevisiae growth inhibition, permissive medium, pilot counter-assay, permissive growth control for S. cerevisiae lifespan shortening project (AID 705;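 active = growth inhibition above 25% in both replicates, a cutoff set 3 SD above the mean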). As to conditions: OD615, 24 h, at 10 µM, stronger effect = higher value.
Assay [10] is described as follows: Restrictive medium S. cerevisiae growth inhibition, OD615, pilot screen of yeast lifespan reduction project, restrictive growth control (AID 706;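 active = growth inhibition above a set limit, 3 SD over mean compound inhibition, in both replicates, cut at about 43% in these data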;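 note: modified DeaD lifespan yeast strain shifted to restrictive glucose medium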). Conditions: OD615, 48 h, at 10 µM, stronger effect = higher value.
A short description of assay [11]: viability gain of MRP-1-high H69AR cells under doxorubicin, pilot screen, MRP-1 activator project, CellTiter-Glo, duplicate (AID 807;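 active = viability increase at or above a cutoff of the median across tested compounds plus 3 SD, cut at about 8.5% in these data, passing the limit was not always enough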;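 note: compound pretreatment 18-22 h then 72 h combined with doxorubicin; 0% = doxorubicin alone and 100% = vehicle without doxorubicin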). Conditions: H69AR viability with doxorubicin, CellTiter-Glo luminescence; at 10 µM; stronger effect = higher value.
Assay [12] in a line: growth suppression of beta-catenin knockout HCT116, pilot screen, human colon tumor cells (AID 823;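 active = cell viability at or below a set limit in both duplicate runs, the limit being the all-compound median minus 4 SD, cut at about 23% in these data, passing the limit was not always enough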;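 note: 0% = wells killed by 20 µM Hyamine and 100% = untreated DMSO cell wells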). Conditions: CellTiter-Glo, 60 h, at 10 µM, stronger effect = lower value.
Assay [13] is described as follows: growth suppression of PTEN-deleted HCT116, pilot screen, cell-based, HCT116 clonal line, CellTiter-Glo (AID 824;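 active = viability at or below 27.92% in each of two runs, the all-compound median minus 4 SD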;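 note: 0% = 20 µM Hyamine control and 100% = vehicle cell control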). Conditions: 60 h, at 10 µM, stronger effect = lower value.
A short description of assay [14]: inhibitors of the yeast RAM network, pilot screen, dse1pr::URA3 reporter, 5-FOA selection (AID 869;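 active = inhibition over a set limit, the all-compound mean plus 3 SD, in both replicate runs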;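 note: 0% = DMSO wells with no growth and 100% = 10 µM 1-NA-PP1 with full growth; RAM network block rescues cells from 5-FOA so hits raise OD615 growth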). Conditions: S. cerevisiae dse1pr::URA3 5-FOA growth, OD615, 2 d; at 10 µM; stronger effect = higher value; strain carries analog-sensitive mutant Cbk1 kinase.
Assay [15] can be described thus: RAM signaling pathway blockade in yeast – S. cerevisiae, Pdr1DBD-CYC8 efflux-inhibited sensitized strain, primary screen (AID 1298;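 active = RAM network inhibition above 8.4% in each of two replicates, 3 SD over the compound average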;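 note: 0% = DMSO untreated cells without growth and 100% = 10 µM 1-NA-PP1 full growth; higher means more yeast growth rescued from 5-FOA killing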). As to conditions: S. cerevisiae cbk1-as DSE1-URA3 strain, 5-FOA growth OD615, 2 d; at 50 µM; stronger effect = higher value.
Where [16] appears, read: H69AR cells + 2 uM doxorubicin, measured here: viability with 2 uM doxorubicin, stronger effect = lower value.
Setting [17] is: H69AR cells, compound alone cytotoxicity.

Structures are written as SMILES. Records with an inconclusive call do not appear. Active and inactive are the calls of the source.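 Rule for the calls, unless noted: active = viability loss from added drug above about 55%, and viability with drug at most 40%, in both replicates (limit read from the data, passing the limit was not always enough); inconclusive = both conditions met in only one replicate; inactive = neither replicate meets both conditions.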

Chain of Receptor tyrosine-protein kinase erbB-2 (Homo sapiens) (P04626 whole entry, looked up): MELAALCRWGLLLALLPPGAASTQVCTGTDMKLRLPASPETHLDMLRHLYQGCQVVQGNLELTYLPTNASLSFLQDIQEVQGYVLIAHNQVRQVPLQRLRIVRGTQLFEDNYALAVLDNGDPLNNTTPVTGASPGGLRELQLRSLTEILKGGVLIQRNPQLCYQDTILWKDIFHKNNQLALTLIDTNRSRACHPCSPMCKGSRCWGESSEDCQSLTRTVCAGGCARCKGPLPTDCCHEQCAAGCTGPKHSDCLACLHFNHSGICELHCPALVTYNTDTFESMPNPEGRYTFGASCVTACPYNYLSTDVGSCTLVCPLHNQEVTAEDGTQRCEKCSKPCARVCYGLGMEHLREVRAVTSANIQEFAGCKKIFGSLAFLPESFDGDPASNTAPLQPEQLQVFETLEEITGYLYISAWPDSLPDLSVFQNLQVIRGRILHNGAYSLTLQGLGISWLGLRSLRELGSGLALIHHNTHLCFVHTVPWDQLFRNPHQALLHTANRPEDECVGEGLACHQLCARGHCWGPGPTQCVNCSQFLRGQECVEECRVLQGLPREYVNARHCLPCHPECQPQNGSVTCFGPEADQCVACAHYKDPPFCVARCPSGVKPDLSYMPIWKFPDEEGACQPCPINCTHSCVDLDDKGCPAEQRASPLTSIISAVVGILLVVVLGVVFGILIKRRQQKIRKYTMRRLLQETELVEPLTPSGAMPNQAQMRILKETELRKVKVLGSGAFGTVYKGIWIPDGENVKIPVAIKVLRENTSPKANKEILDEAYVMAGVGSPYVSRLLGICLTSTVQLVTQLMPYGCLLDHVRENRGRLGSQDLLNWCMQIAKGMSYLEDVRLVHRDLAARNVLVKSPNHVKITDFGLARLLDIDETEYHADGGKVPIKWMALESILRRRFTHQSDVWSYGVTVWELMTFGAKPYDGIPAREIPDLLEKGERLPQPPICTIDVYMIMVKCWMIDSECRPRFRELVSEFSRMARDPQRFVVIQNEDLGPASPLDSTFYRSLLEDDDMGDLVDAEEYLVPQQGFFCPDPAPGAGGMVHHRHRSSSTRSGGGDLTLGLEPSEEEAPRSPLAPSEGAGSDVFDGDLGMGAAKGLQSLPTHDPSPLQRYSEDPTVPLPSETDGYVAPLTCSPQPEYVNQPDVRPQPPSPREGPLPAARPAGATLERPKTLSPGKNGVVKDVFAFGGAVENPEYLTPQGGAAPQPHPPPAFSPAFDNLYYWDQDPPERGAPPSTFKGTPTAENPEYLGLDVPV

In the case of `CCOC(=O)N1CCN(C(=O)c2ccc(CS(=O)(=O)c3c(Cl)cccc3Cl)o2)CC1`, the viability in assay [1] is 114%; in [3] it was 114% (inactive); in [4], 107% (inactive); in assay [5], 96.5% (inactive); in assay [6] (setting [16]) it was 101%; in assay [6] (setting [17]) it was 96.5%. For the same compound, the viability is 107% (inactive) in assay [12] and 100% (inactive) in assay [13]. Further, the Her2 level in assay [2] was 128% (inactive). Moreover, the differential viability (reversal) in assay [6] (H69AR cells + 2 uM doxorubicin) is -4.92% (inactive). For the same compound, the inhibition in assay [7] was -3.07% (inactive); in assay [8], -3.33% (inactive); in [14], 0.365% (inactive). In addition, the growth inhibition is -9.35% (inactive) in [9] and -14% (inactive) in assay [10]. Moreover, in [11], the viability increase was -2.77% (inactive). Also, the RAM network inhibition in assay [15] was 1.21% (inactive).

Turning to `O=C1CC(c2ccccc2)CC(O)=C1C=NCCN1CCOCC1` (stereo not drawn), the viability is 96.5% in [1]; 96.5% (inactive) in assay [3]; 85.7% (inactive) in [4]; 102% (inactive) in assay [5]; 96.2% in [6] (setting [16]); 102% in assay [6] (setting [17]). For the same compound, the viability in assay [12] is 94.7% (inactive); in [13] it was 93.2% (inactive). The Her2 level in [2] was 85.5% (inactive). The differential viability (reversal) in assay [6] (H69AR cells + 2 uM doxorubicin) was 5.44% (inactive). The inhibition in assay [7] is -7.97% (inactive); in [8], -1.48% (inactive); in assay [14], 1.16% (inactive). Also, the growth inhibition is -4.59% (inactive) in assay [9] and 9.74% (inactive) in [10]. In addition, the viability increase in assay [11] is 0.42% (inactive). The RAM network inhibition in [15] was -0.52% (inactive).

For `O=C1C2C3C=CC(C3)C2C(=O)N1c1cccc(N2C(=O)C3C4C=CC(C4)C3C2=O)n1` (stereo not drawn), the viability in assay [1] is 91%; in assay [3], 91% (inactive); in assay [4] it was 109% (inactive); in assay [5] it was 93.4% (inactive); in assay [6] (setting [16]), 97.6%; in assay [6] (setting [17]), 93.4%. Moreover, the viability in [12] and in [13] was 104% (inactive) throughout. Moreover, the Her2 level in assay [2] is 100% (inactive). Further, the differential viability (reversal) in assay [6] (H69AR cells + 2 uM doxorubicin) is -4.17% (inactive). The inhibition in assay [7] is -4.73% (inactive); in assay [8], 4.75% (inactive); in [14], 3.84% (inactive). In addition, the growth inhibition in assay [9] was -12% (inactive); in [10], -11.8% (inactive). In addition, the viability increase in assay [11] was -0.89% (inactive). For the same compound, the RAM network inhibition in assay [15] was 5.46% (inactive).

Consider `CCCCn1c(CNC(=O)CCC)nc2ccccc21`, for which the viability in assay [1] was 116%; in assay [3] it was 116% (inactive); in assay [4], 87.8% (inactive); in [5], 91.8% (inactive); in [6] (setting [16]), 87.9%; in assay [6] (setting [17]), 91.8%. Also, the viability in assay [12] was 104% (inactive); in [13], 100% (inactive). The Her2 level in assay [2] is 102% (inactive). The differential viability (reversal) in [6] (H69AR cells + 2 uM doxorubicin) was 3.83% (inactive). Further, the inhibition in [7] was -5.2% (inactive); in [8], -4.67% (inactive); in [14] it was -0.485% (inactive). In addition, the figures for the growth inhibition in assay [9] and in assay [10] were -9.17% (inactive) and -13.8% (inactive), respectively. In addition, the viability increase in assay [11] was -2.97% (inactive). In addition, in assay [15], the RAM network inhibition was 1.51% (inactive).

Regarding `COc1ccc(CC(=O)NCc2nnc(SCC(=O)Nc3nccs3)n2-c2ccccc2)cc1`, the viability in assay [1] is 99.5%; in assay [3], 99.5% (inactive); in assay [4], 98.4% (inactive); in assay [5], 96.6% (inactive); in assay [6] (setting [16]), 93.9%; in assay [6] (setting [17]) it was 96.6%. In addition, the viability in assay [12] was 102% (inactive); in [13] it was 96.7% (inactive). Moreover, the Her2 level in [2] is 98% (inactive). Further, in assay [6] (H69AR cells + 2 uM doxorubicin), the differential viability (reversal) was 2.73% (inactive). For the same compound, the figures for the inhibition in assay [7], in [8] and in assay [14] were -4.4% (inactive), -3.67% (inactive) and 1.48% (inactive), respectively. Also, the growth inhibition in [9] is -3.97% (inactive); in [10], 7.4% (inactive). The viability increase in assay [11] was -1.27% (inactive). The RAM network inhibition in assay [15] is 6.87% (inactive).

As to `CC1=C(C(N)=O)C(c2ccccn2)n2nc(-c3ccccc3Cl)nc2N1` (stereo not drawn), the viability was 98% in assay [1]; 98% (inactive) in [3]; 103% (inactive) in assay [4]; 91.6% (inactive) in [5]; 85.4% in [6] (setting [16]); 91.6% in assay [6] (setting [17]). Further, the viability is 101% (inactive) in assay [12] and 91.7% (inactive) in assay [13]. Also, the Her2 level in [2] is 114% (inactive). For the same compound, in assay [6] (H69AR cells + 2 uM doxorubicin), the differential viability (reversal) was 6.15% (inactive). In addition, the inhibition in assay [7] is -2% (inactive); in assay [8], -4.17% (inactive); in assay [14], 1% (inactive). The growth inhibition was -13.8% (inactive) in assay [9] and -3.02% (inactive) in assay [10]. In addition, in assay [11], the viability increase was -2.25% (inactive). Further, the RAM network inhibition in assay [15] was 3.22% (inactive).

In the case of `CCOc1ccc(NC(=O)CCN2CCN(c3ccccc3)CC2)cc1`, the viability was 94.5% in [1]; 94.5% (inactive) in assay [3]; 95.3% (inactive) in [4]; 82.5% (inactive) in [5]; 78.5% in [6] (setting [16]); 82.5% in assay [6] (setting [17]). Besides, the results for the viability in assay [12] and in assay [13] were 90.4% (inactive) and 80.4% (inactive), respectively. Also, the Her2 level in assay [2] is 104% (inactive). In [6] (H69AR cells + 2 uM doxorubicin), the differential viability (reversal) was 4% (inactive). For the same compound, the inhibition in assay [7] was -0.9% (inactive); in assay [8], 3.17% (inactive); in assay [14] it was 0.545% (inactive). Also, the growth inhibition was 4.18% (inactive) in assay [9] and -17.7% (inactive) in [10]. In addition, the viability increase in assay [11] is -3.89% (inactive). For the same compound, the RAM network inhibition in assay [15] was 3.81% (inactive).

For the compound `CCCCc1cc(=O)oc2cc(OCC(=O)N(CC)CC)c(Cl)cc12`, the viability is 98% in assay [1]; 98% (inactive) in assay [3]; 77.9% (inactive) in [4]; 79% (inactive) in [5]; 96.3% in [6] (setting [16]); 79% in assay [6] (setting [17]). In addition, the viability in assay [12] is 93.5% (inactive); in assay [13] it was 89.6% (inactive). Also, the Her2 level in [2] was 112% (inactive). Besides, in assay [6] (H69AR cells + 2 uM doxorubicin), the differential viability (reversal) was -17.3% (inactive). Also, the inhibition in assay [7] was -4% (inactive); in assay [8], -1.17% (inactive); in assay [14] it was -0.34% (inactive). Moreover, the growth inhibition was -1.69% (inactive) in [9] and 2.79% (inactive) in [10]. Moreover, in [11], the viability increase was -1.39% (inactive). Besides, in assay [15], the RAM network inhibition was 5.28% (inactive).

On to `COC(=O)c1ccc(-c2nn(C)c(=O)c3ccccc23)cc1`, for which the viability is 93.5% in [1]; 93.5% (inactive) in assay [3]; 83.8% (inactive) in [4]; 94.6% (inactive) in assay [5]; 86.9% in assay [6] (setting [16]); 94.6% in assay [6] (setting [17]). Further, the viability in assay [12] was 94.3% (inactive); in [13] it was 91% (inactive). Besides, in assay [2], the Her2 level was 99.5% (inactive). In addition, the differential viability (reversal) in [6] (H69AR cells + 2 uM doxorubicin) was 7.75% (inactive). The inhibition in [7] is -5.33% (inactive); in assay [8] it was 4.17% (inactive); in assay [14], 0.79% (inactive). Further, the growth inhibition was 3.78% (inactive) in [9] and 6.35% (inactive) in [10]. In [11], the viability increase is -2.27% (inactive). Also, in [15], the RAM network inhibition is -1.8% (inactive).

Broadly, the viability is a read-out of living cells in per cent, often relative to untreated cells. What is called inhibition is the relative decrease from the control value, in per cent.
